Among the data in PubChem BioAssay (EPA / NIEHS) are outcome and AC50 values, retold here.

Details in all cases: mRNA level, 48 h; actives raise or lower the signal
Read-out in assay [1]: Bcl-2 (BID) gene, BID (gene 637)
The experiment in a line: LTEA_HepaRG_BID: Life Technologies and Expression Analysis (LTEA) Assay for Bcl-2 (BID) gene using HepaRG (AID 2283476). In short, it runs like this: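 Duplicate 48 h treatments of HepaRG cells in serum-free induction medium spanned 100 uM downward in half-log steps, 0.5% DMSO. Transcript change quantified by qRT-PCR against three housekeeping genes, fitted up or down versus DMSO.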

Read-out in another assay: Caspase-3 (Homo sapiens) (UniProt P42574)
Put plainly: LTEA_HepaRG_CASP3: Life Technologies and Expression Analysis (LTEA) Assay for cysteine-aspartic acid protease (CASP3) using HepaRG (AID 2283477). In short, it runs like this: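 Read-out is CASP3 mRNA level by TaqMan qRT-PCR in human HepaRG cells after 48 h chemical exposure. Eight half-log concentrations topping at 100 uM were tested in 0.5% DMSO; gain or loss was fitted relative to DMSO.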

Read-out in assay [2]: Cytochrome P450 (CYP24A1), CYP24A1 (gene 1591)
The experiment in a line: LTEA_HepaRG_CYP24A1: Life Technologies and Expression Analysis (LTEA) Assay for Cytochrome P450 (CYP24A1) using HepaRG (AID 2283478). In short, it runs like this:
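HepaRG, 48 h chemical exposure, 8-pt half-log CRC from 100 uM, 0.5% DMSO vehicle, duplicates. Endpoint: CYP24A1 mRNA by Fluidigm TaqMan qRT-PCR, normalized ACTB/GAPDH/POLR2A; gain/loss fit vs DMSO.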

Read-out in assay [3]: Cytochrome P450 (CYP1A2), CYP1A2 (gene 1544)
The experiment in a line: LTEA_HepaRG_CYP1A2: Life Technologies and Expression Analysis (LTEA) Assay for Cytochrome P450 (CYP1A2) using HepaRG (AID 2283479). Summed up: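 CYP1A2 transcript induction or loss, quantified by Fluidigm qRT-PCR against three housekeeping genes, was fitted bidirectionally against 0.5% DMSO controls. Human HepaRG cells received eight half-log concentrations from 100 uM over 48 h.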

Read-out in assay [4]: cysteine-aspartic acid protease (CASP8), CASP8 (gene 841)
Put plainly: LTEA_HepaRG_CASP8: Life Technologies and Expression Analysis (LTEA) Assay for cysteine-aspartic acid protease (CASP8) using HepaRG (AID 2283480). Summed up:
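Concentration-response in duplicate up to 100 uM (half-log steps, 0.5% DMSO) on differentiated HepaRG cultures for 48 h. Expression change of CASP8 mRNA is determined by TaqMan qRT-PCR with housekeeping-gene normalization.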

Read-out in assay [5]: Cytochrome P450 (CYP2B6), CYP2B6 (gene 1555)
Put plainly: LTEA_HepaRG_CYP2B6: Life Technologies and Expression Analysis (LTEA) Assay for Cytochrome P450 (CYP2B6) using HepaRG (AID 2283481). In short, it runs like this: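 HepaRG cells plated 48 h, switched to serum-free induction medium, then dosed 48 h (8 points, half-log from 100 uM, 0.5% DMSO). RNA isolated; CYP2B6 expression measured by qRT-PCR; gain or loss fitted relative to DMSO.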

Read-out in assay [6]: Cytochrome P450 2C19 (Homo sapiens) (UniProt P33261)
Put plainly: LTEA_HepaRG_CYP2C19: Life Technologies and Expression Analysis (LTEA) Assay for CYP2C19 using HepaRG (AID 2283482). Summed up: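 Transcript levels of CYP2C19 were quantified by qRT-PCR after HepaRG cells were treated for 48 hours with test chemicals up to 100 uM (eight half-log concentrations, 0.5% DMSO vehicle). Gain or loss of signal was fitted relative to DMSO.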

Read-out in another assay: CYP2C8 (gene 1558)
Put plainly: LTEA_HepaRG_CYP2C8: Life Technologies and Expression Analysis (LTEA) Assay for CYP2C8 using HepaRG (AID 2283483). In short, it runs like this:
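This is a transcriptional endpoint in HepaRG cultures: 48 h exposure, highest concentration 100 uM. CYP2C8 mRNA is quantified by TaqMan qRT-PCR.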

Read-out in the next assay: CYP2C9 (gene 1559)
The experiment in a line: LTEA_HepaRG_CYP2C9: Life Technologies and Expression Analysis (LTEA) Assay for CYP2C9 using HepaRG (AID 2283484). Summed up:
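Eight-point concentration-response (highest 100 uM, half-log dilutions) in HepaRG cells for 48 h; CYP2C9 expression by qRT-PCR normalized to ACTB, GAPDH, POLR2A. Bidirectional fit, DMSO baseline.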

Read-out in the next assay: CYP2E1 (gene 1571)
Put plainly: LTEA_HepaRG_CYP2E1: Life Technologies and Expression Analysis (LTEA) Assay for CYP2E1 using HepaRG (AID 2283485). In short, it runs like this:
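CYP2E1 transcript measured by Fluidigm qRT-PCR against three housekeeping genes in human HepaRG cells treated 48 h (top 100 uM, half-log steps, 0.5% DMSO vehicle). Gain or loss fitted relative to DMSO baseline.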

Read-out in another assay: CYP4A11 (gene 1579)
Put plainly: LTEA_HepaRG_CYP4A11: Life Technologies and Expression Analysis (LTEA) Assay for CYP4A11 using HepaRG (AID 2283486). In short, it runs like this: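 HepaRG, 48 h chem exposure, 8 conc (100 uM top, half-log), 0.5% DMSO vehicle; qRT-PCR readout, housekeeping-gene normalized; bidirectional curve fit vs DMSO baseline.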

Read-out in assay [7]: Cytochrome P450 3A4 (Homo sapiens) (UniProt P08684)
Put plainly: LTEA_HepaRG_CYP3A4: Life Technologies and Expression Analysis (LTEA) Assay for CYP3A4 using HepaRG (AID 2283487). In short, it runs like this:
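In a human hepatic line (HepaRG), duplicate wells were treated 48 h with up to 100 uM chemical in half-log dilutions. Endpoint: CYP3A4 mRNA induction or loss relative to 0.5% DMSO vehicle, by qRT-PCR.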

Read-out in assay [8]: DNA damage-inducible transcript 3 (DDIT3), DDIT3 (gene 1649)
Put plainly: LTEA_HepaRG_DDIT3: Life Technologies and Expression Analysis (LTEA) Assay for DNA damage-inducible transcript 3 (DDIT3) using HepaRG (AID 2283488). In short, it runs like this: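 DDIT3 transcript was quantified by qRT-PCR with ACTB/GAPDH/POLR2A normalization after 48 h chemical treatment of differentiated HepaRG cells in 0.5% DMSO. Dosing was eight-point, half-log, top 100 uM, duplicate wells. Curves fitted bidirectionally versus DMSO.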

Read-out in assay [9]: Pro-epidermal growth factor (Homo sapiens) (UniProt P01133)
Put plainly: LTEA_HepaRG_EGF: Life Technologies and Expression Analysis (LTEA) Assay for Epidermal growth factor (EGF) using HepaRG (AID 2283489). In short, it runs like this:
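HepaRG, 48 h dosing, 100 uM top, half-log x8, 0.5% DMSO. Readout: TaqMan qRT-PCR (Fluidigm array), housekeeping-normalized. Gain or loss of signal fit vs DMSO.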

Read-out in assay [10]: Early growth response protein 1 (EGR1) transcription factor, EGR1 (gene 1958)
Put plainly: LTEA_HepaRG_EGR1: Life Technologies and Expression Analysis (LTEA) Assay for Early growth response protein 1 (EGR1) transcription factor using HepaRG (AID 2283490). In short, it runs like this: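 EGR1 expression change in human HepaRG after 48 h chemical exposure, assessed by housekeeping-normalized qRT-PCR; concentration-response up to 100 uM, fitted in both directions against DMSO controls.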

Read-out in assay [11]: Ezrin (EZR), EZR (gene 7430)
Put plainly: LTEA_HepaRG_EZR: Life Technologies and Expression Analysis (LTEA) Assay for Ezrin (EZR) using HepaRG (AID 2283491). Summed up: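 Gain or loss of EZR mRNA is scored relative to 0.5% DMSO in human HepaRG cultures treated 48 h with test chemicals in duplicate, eight half-log concentrations from 100 uM.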

Read-out in assay [12]: Cytochrome P450 3A7 (Homo sapiens) (UniProt P24462)
Put plainly: LTEA_HepaRG_CYP3A7: Life Technologies and Expression Analysis (LTEA) Assay for CYP3A7 using HepaRG (AID 2283492). Summed up:
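Human HepaRG liver cells, 48 h post-plating, switched to serum-free induction medium and exposed in duplicate for 48 h. Dosing: 100 uM top, half-log dilutions, 8 points, 0.5% DMSO vehicle. Read-out: CYP3A7 mRNA, gain or loss fitted against DMSO baseline.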

Read-out in a further assay: CYP3A5 (gene 1577)
The experiment in a line: LTEA_HepaRG_CYP3A5: Life Technologies and Expression Analysis (LTEA) Assay for CYP3A5 using HepaRG (AID 2283493). Summed up:
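mRNA levels were quantified by qRT-PCR on Fluidigm arrays and normalized to three housekeeping genes. Differentiated HepaRG cells received 48 h exposure (top 100 uM, half-log steps, 0.5% DMSO vehicle, duplicate); bidirectional fitting versus DMSO.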

Read-out in assay [13]: Fatty Acid-Binding Protein 1 (FABP1), FABP1 (gene 2168)
Put plainly: LTEA_HepaRG_FABP1: Life Technologies and Expression Analysis (LTEA) Assay for Fatty Acid-Binding Protein 1 (FABP1) using HepaRG (AID 2283494). Summed up:
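Values reflect bidirectional concentration-response fitting of FABP1 mRNA change against 0.5% DMSO controls. Human HepaRG cultures received eight half-log doses (top 100 uM) for 48 h; expression quantified by TaqMan qRT-PCR with housekeeping-gene normalization.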

Read-out in assay [14]: Cytochrome P450 4A22 (Homo sapiens) (UniProt Q5TCH4)
The experiment in a line: LTEA_HepaRG_CYP4A22: Life Technologies and Expression Analysis (LTEA) Assay for Cytochrome P450 4A22 (CYP4A22) using HepaRG (AID 2283495). Summed up: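 Readout is CYP4A22 transcript induction or loss, quantified by qRT-PCR and normalized to ACTB, GAPDH and POLR2A. Human HepaRG cells receive test chemicals for 48 h at eight half-log concentrations from 100 uM in 0.5% DMSO.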

Active and inactive are the calls of the source. Rule for the calls: active = hit-call score of the fitted dose curve at least 0.9, where 1 is the maximum; inactive = score below 0.9.

Chain of Caspase-3 (Homo sapiens) (P42574 whole entry, looked up): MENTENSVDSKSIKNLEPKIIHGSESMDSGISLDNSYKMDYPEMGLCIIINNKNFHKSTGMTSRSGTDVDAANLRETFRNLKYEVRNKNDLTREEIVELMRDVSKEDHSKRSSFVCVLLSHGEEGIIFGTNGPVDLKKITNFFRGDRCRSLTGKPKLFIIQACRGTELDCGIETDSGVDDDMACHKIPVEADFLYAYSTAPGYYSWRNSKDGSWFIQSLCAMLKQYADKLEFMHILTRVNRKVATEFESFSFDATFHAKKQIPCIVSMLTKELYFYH
Chain of Cytochrome P450 3A4 (Homo sapiens) (P08684 whole entry, looked up): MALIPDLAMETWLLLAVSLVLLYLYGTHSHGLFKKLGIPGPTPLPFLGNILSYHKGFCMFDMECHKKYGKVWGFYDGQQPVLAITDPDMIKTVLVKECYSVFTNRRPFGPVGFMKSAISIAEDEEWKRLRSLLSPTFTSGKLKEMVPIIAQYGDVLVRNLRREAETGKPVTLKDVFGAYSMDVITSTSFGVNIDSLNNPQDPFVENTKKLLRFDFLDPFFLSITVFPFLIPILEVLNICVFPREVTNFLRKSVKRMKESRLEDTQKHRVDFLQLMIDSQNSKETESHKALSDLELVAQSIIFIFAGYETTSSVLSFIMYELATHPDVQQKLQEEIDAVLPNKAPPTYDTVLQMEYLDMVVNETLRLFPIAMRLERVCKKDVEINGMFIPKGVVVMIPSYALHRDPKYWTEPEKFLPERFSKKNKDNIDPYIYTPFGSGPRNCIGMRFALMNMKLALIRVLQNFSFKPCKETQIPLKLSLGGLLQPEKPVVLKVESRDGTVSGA
Chain of Cytochrome P450 2C19 (Homo sapiens) (P33261 whole entry, looked up): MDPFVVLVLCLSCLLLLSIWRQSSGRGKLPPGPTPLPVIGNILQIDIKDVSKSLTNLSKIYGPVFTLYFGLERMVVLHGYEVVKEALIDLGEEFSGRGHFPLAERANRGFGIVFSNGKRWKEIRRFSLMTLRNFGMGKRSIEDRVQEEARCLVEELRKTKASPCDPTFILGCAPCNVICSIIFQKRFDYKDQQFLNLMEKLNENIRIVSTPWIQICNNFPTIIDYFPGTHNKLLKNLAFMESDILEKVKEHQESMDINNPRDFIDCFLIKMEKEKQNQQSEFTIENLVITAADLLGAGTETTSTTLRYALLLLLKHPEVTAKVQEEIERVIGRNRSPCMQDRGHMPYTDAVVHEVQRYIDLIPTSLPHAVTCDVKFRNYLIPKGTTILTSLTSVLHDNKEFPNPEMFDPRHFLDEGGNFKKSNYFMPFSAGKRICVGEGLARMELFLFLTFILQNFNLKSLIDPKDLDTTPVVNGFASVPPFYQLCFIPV
Chain of Cytochrome P450 3A7 (Homo sapiens) (P24462 whole entry, looked up): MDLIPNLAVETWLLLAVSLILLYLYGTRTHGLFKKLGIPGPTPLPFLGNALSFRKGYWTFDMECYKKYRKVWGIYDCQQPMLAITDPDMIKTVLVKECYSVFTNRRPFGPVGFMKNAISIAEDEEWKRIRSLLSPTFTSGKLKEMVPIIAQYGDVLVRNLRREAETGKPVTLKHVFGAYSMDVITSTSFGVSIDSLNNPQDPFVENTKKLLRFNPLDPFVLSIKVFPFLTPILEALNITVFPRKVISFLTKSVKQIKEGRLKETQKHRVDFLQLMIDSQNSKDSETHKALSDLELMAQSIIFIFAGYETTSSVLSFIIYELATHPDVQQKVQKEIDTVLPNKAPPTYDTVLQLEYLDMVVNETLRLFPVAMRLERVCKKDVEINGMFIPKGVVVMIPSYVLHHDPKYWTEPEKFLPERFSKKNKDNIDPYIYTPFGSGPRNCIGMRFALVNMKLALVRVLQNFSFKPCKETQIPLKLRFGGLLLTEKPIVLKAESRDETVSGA

As for `O=C1CCCCCN1`, the result (in assay [1]; in the assay with Caspase-3 (Homo sapiens); in assay [2]; in assay [3]; in assay [4]; in assay [5]) was inactive. For the same compound, the compound was called inactive (in assay [6]; with CYP2C8 (gene 1558); with CYP2C9 (gene 1559); with CYP2E1 (gene 1571); with CYP4A11 (gene 1579); in [7]). Moreover, the outcome (in assay [8]; in assay [9]; in assay [10]; in [11]; in assay [12]; in the assay with CYP3A5 (gene 1577)) was inactive. In addition, the outcome in assay [13] and in [14] was inactive.
Turning to `O=C(O)CCN(C1(C(=O)NO)CCCC1)S(=O)(=O)c1ccc(Oc2ccc(F)cc2)cc1`, the call (in [1]; with Caspase-3 (Homo sapiens); in [2]; in assay [3]; in assay [4]; in assay [5]) was inactive. The compound was classed as inactive (in assay [6]; with CYP2C8 (gene 1558); with CYP2C9 (gene 1559); with CYP2E1 (gene 1571); in the assay with CYP4A11 (gene 1579); in assay [9]). Besides, the compound was called inactive (in assay [10]; in assay [11]; in [12]; with CYP3A5 (gene 1577); in assay [13]; in [14]). Also, the AC50 (commonly the midpoint of the concentration-response curve, whichever way the signal moves) in assay [7] is 22.8 µM (active).
Take `Cc1c(-c2cccnc2)c2ccccc2n1CCCCC(=O)O`: the compound was classed as inactive (in assay [1]; in the assay with Caspase-3 (Homo sapiens); in [2]; in [4]; in assay [6]; with CYP2C8 (gene 1558)). The result (with CYP2C9 (gene 1559); with CYP2E1 (gene 1571); in the assay with CYP4A11 (gene 1579); in assay [7]; in [9]; in [10]) was inactive. In addition, the outcome (in assay [11]; with CYP3A5 (gene 1577); in assay [13]; in assay [14]) was inactive. The AC50 in [3] was 50 µM (active); in assay [5] it was 35.9 µM (active); in [12], 21.3 µM (active).
Consider `O=c1n(CC2CO2)c(=O)n(CC2CO2)c(=O)n1CC1CO1` (configuration not stated), for which the compound was called inactive (in assay [1]; in the assay with Caspase-3 (Homo sapiens); in assay [2]; in [3]; in [4]; in assay [5]). The compound was called inactive (in assay [6]; in the assay with CYP2C8 (gene 1558); with CYP2C9 (gene 1559); in the assay with CYP2E1 (gene 1571); with CYP4A11 (gene 1579); in [8]). In addition, the result (in assay [9]; in [10]; in assay [11]; in [12]; with CYP3A5 (gene 1577); in [13]) was inactive. Moreover, the compound was called inactive in assay [14]. Moreover, the AC50 in assay [7] was 78.3 µM (active).
Turning to `CCOCCO`, the result (in assay [1]; with Caspase-3 (Homo sapiens); in assay [2]; in assay [3]; in assay [4]; in assay [5]) was inactive. The compound was classed as inactive (in assay [6]; in the assay with CYP2C8 (gene 1558); in the assay with CYP2C9 (gene 1559); with CYP2E1 (gene 1571); with CYP4A11 (gene 1579); in assay [7]). Moreover, the outcome (in assay [9]; in assay [10]; in [11]; in assay [12]; with CYP3A5 (gene 1577); in [13]) was inactive. The result in [14] was inactive.
`CCCCC(CC)COC(=O)CCCCCCCCC(=O)OCC(CC)CCCC` (configuration not stated): the outcome (in [1]; in the assay with Caspase-3 (Homo sapiens); in assay [2]; in assay [3]; in assay [4]; in assay [5]) was inactive. For the same compound, the call (in assay [6]; with CYP2C8 (gene 1558); with CYP2C9 (gene 1559); in the assay with CYP2E1 (gene 1571); with CYP4A11 (gene 1579); in assay [7]) was inactive. In addition, the call (in assay [8]; in assay [9]; in assay [10]; in assay [11]; in assay [12]; with CYP3A5 (gene 1577)) was inactive. For the same compound, the call in [13] and in assay [14] was inactive.
